Assay results: PubChem BioAssay AID720541 (National Center for Advancing Translational Sciences (NCATS), 2013)
The whole screen tested about 1,300 compounds, of which about 420 (32%) were called active. Inconclusive results (about 32%) are left out. Some of the results follow. A number with no mark means an inactive call. Calls come from the whole dose curve; as a rule, active = well fitted inhibition curve with a large enough effect; inconclusive = small, poorly fitted or top-dose-only effect; inactive = no such curve, though single readings can be large or run the other way.

Each compound was assayed against C-terminal-binding protein 1 (Homo sapiens) (UniProt Q13363) (assay: qHTS for Inhibitors of the Phosphatase Activity of Eya2: Carboxyl-terminal binding protein (CtBP) Counterscreen for Cherry-picked Compounds). Conditions: purified protein-protein binding, AlphaScreen, 3 h; series mostly up to 46.1 µM; activity change, negative = inhibition: at the top concentration.
In short: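 AlphaScreen using 25 nM GST-E1A with 25 nM CtBP-6xHIS; compounds at 2.5 nM–46 uM final, 2 h at room temperature, then donor/acceptor beads (20 ug/mL) for 1 h in the dark. Signal normalized to E1A peptide inhibitor (maximum inhibition) and DMSO.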
% is set by controls: 0 for no effect and ±100 for the full control effect; potency is the fitted concentration of half-maximal effect.
Note: nearly all actives have a fitted effect of over 65% in size.

| SMILES | activity change, negative = inhibition [%] | Potency |
| --- | --- | --- |
| Cc1nc([N+](=O)[O-])cn1CC(O)c1ccc2c(c1)OCO2 (stereo not drawn) | -1.54 | – |
| Brc1ccc(CSc2ccc3nnc(-c4cccnc4)n3n2)cc1 | -31.1 | – |
| C1=Cc2ccccc2/C1=C\c1cc2c3c(c1)CCCN3CCC2 | – | 8.49 µM (active) |
| CCOC(=O)c1ccc(NC(=O)c2nc[nH]c2C(=O)N[C@@H](Cc2ccccc2)C(=O)OC(C)(C)C)cc1 | -2.08 | – |
| Nc1nc2cc3ccccc3cc2[nH]c1=O | -9.19 | – |
| O=S(c1cc(Cl)cc(Cl)c1O)c1cc(Cl)cc(Cl)c1O | – | 3.38 µM (active) |
| Cn1c(=O)n(Cc2ccccc2)c(=O)c2c1nc(NCC1CCCO1)n2Cc1ccccc1 (stereo not drawn) | -19 | – |
| CN(C)c1ccc2c(c1)C(=NO)c1ccccc1-2 | – | 16.9 µM (active) |
| COc1cc(NC(=O)c2ccc(S(=O)(=O)N(C)c3ccccc3)cc2)cc(OC)c1 | -17 | – |
| O=C(O)/C=C/C(=O)Nc1ccc2c(c1)C(=O)c1ccccc1C2=O | – | 7.57 µM (active) |
| O=c1c(CO)cc(CO)cc(CO)c1O | – | 9.53 µM (active) |
| O=C(/C=C/c1ccc(O)c(O)c1)OC(Cc1ccc(O)c(O)c1)C(=O)O (stereo not drawn) | -4.19 | – |
| CCN(CC)c1ccc(/C=C/c2c(C)cnc3ccc(C)cc23)cc1 | – | 8.49 µM (active) |
| Cc1cc(NS(=O)(=O)c2ccc(NC(=O)c3cc4c(=O)n5ccccc5nc4s3)cc2)nc(C)n1 | – | 6.75 µM (active) |
| CCC(=O)Nc1nc2c(OC)ccc(OC)c2s1 | -9.07 | – |
| CCOC(=O)c1cc2c(N)c(C(=O)c3ccc(Br)cc3)sc2[nH]c1=O | – | 1.9 µM (active) |
| O=C(Oc1ccc(Cl)c2cccnc12)C12CC3CC(CC(C3)C1)C2 | 19.6 | – |
| O=S(=O)(c1ccccc1)[C@@]1(c2ccccc2)C[C@@H]2ON=C(c3cccc(-c4ccccc4)c3)[C@@H]2C1 | -6.8 | – |
| Cc1cc(C)cc(COc2ccc3c(C)c(CC(=O)O)c(=O)oc3c2C)c1 | -27.5 | – |
| CN(C)c1ccc(C(CNS(=O)(=O)c2ccc(F)c(F)c2)c2c[nH]c3ccccc23)cc1 (stereo not drawn) | -19.8 | – |
| CN(C)c1ccc2nc3ccc(=[N+](C)C)cc-3sc2c1 | 128 | – |
| COc1ccc(N=C2SC(C(=O)N3CCN(c4ccc([N+](=O)[O-])cc4)CC3)CC(=O)N2C)cc1 (stereo not drawn) | -8.15 | – |
| O=C1C=C(Nc2ccccc2)C(=O)c2ccccc21 | – | 4.26 µM (active) |
| Cc1ccc(/C=C/C(=O)Nc2ccc(N(C)C)cc2)o1 | – | 15.1 µM (active) |

| SMILES | activity change, negative = inhibition [%] | Potency |
| --- | --- | --- |
| CN(C)S(=O)(=O)c1cccc(NC(=O)COc2ccccc2C(=O)Nc2ccccc2)c1 | – | 10.7 µM (active) |
| Nc1ccc(O)cc1 | – | 12 µM (active) |
| O=C(Nc1ccccc1Cl)N1CCN(c2ccc3nnc(-c4ccccc4)n3n2)CC1 | – | 5.36 µM (active) |
| CN(C)c1ccc(C=C2c3ccccc3-c3ccccc32)cc1 | – | 8.49 µM (active) |
| Cc1ccc(-c2nc3ccccc3s2)cc1NC(=S)NC(=O)/C=C/c1ccco1 | 4.31 | – |
| COc1cc(N=c2oc3c(C)ncc(CO)c3cc2C(N)=O)cc(OC)c1OC | – | 4.78 µM (active) |
| Cc1cc(NC(=O)c2ccccc2F)ncc1NC(=O)c1cccs1 | – | 12 µM (active) |
| O=S(=O)(Nc1nccs1)c1ccc(NCc2cc(Br)cc(Br)c2O)cc1 | – | 1.9 µM (active) |
| O=C(O)c1ccc(Nc2cnc3ccccc3n2)cc1 | -13.9 | – |
| CCC(C)Nc1ccc(NC(C)CC)cc1 (stereo not drawn) | – | 0.0849 µM (active) |
| COc1ccc(S(=O)(=O)N2CCOCC2)cc1C(=O)Nc1cccc(C(=O)NC2CC2)c1 | – | 15.1 µM (active) |
| COc1ccccc1/C=C/C(=O)Oc1cccc2cccnc12 | – | 3.38 µM (active) |
| O=c1nc2c(O)cccn2c2c1c(=O)[nH]c1ccccc12 | – | 3.79 µM (active) |
| Cc1nn(-c2ccccc2)c2c1C(c1cccnc1)N1C=C(S(=O)(=O)N3CCCCC3)C=CC1=N2 (stereo not drawn) | -21.1 | – |
| Cc1cc2oc(C(=O)N3CCN(Cc4ccccc4)CC3)c(C)c2cc1C | -17.7 | – |
| COc1ccc(C2c3[nH]c4ccccc4c3C[C@H]3C(=O)N(C4CCN(Cc5ccccc5)CC4)CC(=O)N23)cc1OC (stereo partly drawn) | -26.4 | – |
| COc1cc(NC(=O)c2cccs2)c(OC)cc1NC(=O)Cc1ccccc1 | – | 7.57 µM (active) |
| COc1cccc(C=NCC(C)N=Cc2cccc(OC)c2O)c1O (stereo not drawn) | – | 16.9 µM (active) |
| O=C(Cn1c(C(=O)N2CCc3ccccc3C2)cc2sccc21)c1ccccc1 | -15.2 | – |
| O=C(Nc1ncc(Cc2ccccc2Cl)s1)c1ccc(-c2cccc([N+](=O)[O-])c2)o1 | -12.9 | – |
| O=C(Nc1ccc(-c2nc3cccnc3s2)cc1)C1CCCO1 (stereo not drawn) | -24.7 | – |
| COc1cc(OC)c(NC(=O)CN(C)S(=O)(=O)c2ccc(-c3ccc(=O)[nH]n3)s2)cc1Cl | – | 6.01 µM (active) |
| CC(=O)Oc1ccc(C(=O)Nc2cc(NC(=O)c3ccc(OC(C)=O)cc3)cc(C(=O)NC(C)(C)C)c2)cc1 | – | 15.1 µM (active) |
| COc1ccc(CNC(=O)c2sc(=O)n(Cc3cc(Cl)ccc3OC)c2C)cc1 | -17.4 | – |
